High-throughput results deposited in PubChem BioAssay by National Center for Advancing Translational Sciences (NCATS).
CHX counter = affects cycloheximide protein synthesis inhibition readout, counter-screen | cell reporter, cycloheximide protein synthesis inhibition counterscreen | max response, % | 300,000 tested, 12% active | AID 2314; in the data active = max response mostly above about 13%, no sharp cut-off; inactive = mostly below about 14%; also: read at 38.3 µM for the half of the compounds with a filed dose; 0% is about no effect
Lassa entry inh = Lassa virus entry inhibition. Lassa virus pseudotype entry inhibition, cell reporter. Potency, µM (doses to about 37.9 µM), for inactives: at the top dose activity change, negative = inhibition, most hits filed as inhibitors. 300,000 tested, 1.2% active; calls by dose curve; tested in HEK293 cells; also: potency is read from the fitted curve at half-maximal effect; % is scaled to controls: 0 for no effect and ±100 for the full control effect; nearly all actives have a fitted effect of over 50% in size
MARV entry inh = Marburg virus entry inhibition. Marburg virus pseudotyped entry inhibition, cell reporter. Potency, µM (highest dose often 37.8 µM), for the others: top-dose activity change, negative = inhibition, hits mostly inhibitors. 300,000 tested, 1.8% active. AID 540276; calls by dose curve; tested in HEK293 cells; also: potency is read from the fitted curve at half-maximal effect; % is scaled to controls: 0 for no effect and ±100 for the full control effect
Vaccinia mCherry = inhibitors of vaccinia virus infection (mCherry reporter signal); Vaccinia virus mCherry reporter infection, fluorescence; Potency, µM (doses to about 36.5 µM), for the others: at the top dose activity change, negative = inhibition, most hits filed as inhibitors; 310,000 tested, 0.63% active; calls by dose curve; tested in A549 cells; also: potency is read from the fitted curve at half-maximal effect; % is scaled to controls: 0 for no effect and ±100 for the full control effect; nearly all actives have a fitted effect of over 35% in size
Shiga toxin inh = Shiga toxin inhibition; Vero cells, Shiga toxin protein synthesis inhibition reporter; inhibition, % at 38.7 µM; 290,000 tested, 9.2% active; in the data active = inhibition mostly above about 28%, no sharp cut-off; inactive = mostly below about 43%; also: 0% is about no effect
Vaccinia Venus = vaccinia inhibition (Venus reporter). Vaccinia virus Venus reporter expression, fluorescence. Potency, µM (titrated, usually from 36.5 µM), for inactives: top-dose activity change, negative = inhibition, usual class: inhibitors. 330,000 tested, 0.46% active. AID 720580; calls by dose curve; tested in A549 cells; also: potency is read from the fitted curve at half-maximal effect; % is scaled to controls: 0 for no effect and ±100 for the full control effect; nearly all actives have a fitted effect of over 30% in size
Numbers without * were called inactive; i = inactive; ? = inconclusive; . = no result given; ! = not confirmed by another sample; [ ] = remark or other dose. Many of the other results were omitted from the sample, so hits are more common in it than they were.

SMILES	CHX counter	Lassa entry inh	MARV entry inh	Vaccinia mCherry	Shiga toxin inh	Vaccinia Venus
CC(=O)N(NC(N)=O)C(C)CC(=O)C1C(C)C=CCC1(C)C (configuration not stated)	-2.4	-6.9%[46.1 µM]	25.5%[46.1 µM]	-4.2%	-12.2	-10.1%
COc1ccc(OC)c2sc(NC(=O)CCS(=O)(=O)c3ccccc3)nc12	.	.	.	-8.0%	.	?
CCOC(=O)c1ccc(NC(=O)CC2C(=O)N(c3ccc(F)cc3)C(=O)N2Cc2ccc3c(c2)OCO3)cc1 (configuration not stated)	.	-2.7%[46.1 µM]	?	-8.3%	.	-8.2%
O=C(NN=C1CCCCCC1)c1ccncc1	15.8	?	-25.3%[46.1 µM]	?	2.7	-2.2%
O=C(COc1ccccc1)NC1=NCCS1	41.0*	?	12.2%	-0.1%	95.1*	-19.7%
Cc1noc(C)c1C(=O)Nc1ccccc1C(=O)NCCc1ccccc1	-3.8	-17.3%[46.1 µM]	?	-17.9%	-6.4	-4.4%
CCOc1ccc(CC2c3cc(OCC)c(OCC)cc3CCN2C(=O)c2cc(OC)c(OC)c(OC)c2)cc1OCC (configuration not stated)	-3.3	2.06µM*	?	.	2.3	.
CN(C)C=NC(=O)c1cc(C(=O)c2ccc(C(C)(C)C)cc2)c[nH]1	44.3*	3.16µM*	?	i	82.6*	-2.2%
O=C(Nc1ccccc1Cl)N1CCN(c2ccc3nnc(-c4ccc(F)cc4)n3n2)CC1	37.1	-23.2%	-17.2%	-4.1%	2.6	-6.8%
O=C(CSc1ncccn1)NCc1ccccc1	17.6*	?	?	.	54.3	.
CCCC(=O)Nc1cccc(-c2nc3cc(C)c(C)cc3o2)c1	39.2*	-0.6%	?	-4.7%	83.6*	4.5%
Cc1ccc2c(c1)-c1nc(-c3ccc(Cl)cc3)cc(-c3coc4ccccc4c3=O)c1CO2	.	-10.5%[46.1 µM]	-1.7%[46.1 µM]	-13.9%	.	-4.5%
Cc1cccnc1C(NC(=O)C1CCN(Cc2cn(C)c3ccccc23)CC1)c1ccc(Cl)cc1 (configuration not stated)	.	.	.	14.1µM*	.	11.2µM*
CCCOc1ccc(C2=NNC(c3cccs3)=Nc3ccc(OC)cc32)cc1	57.2*	6.4%	?	.	98.3*	.
Cc1ccc(C)c(CN2CCC3(CCC(CNC(=O)c4ccnn4C)O3)CC2)c1 (configuration not stated)	.	.	.	-18.4%	.	-17.2%
CC(=O)c1ccc(F)c(-c2cc(C)cc3c2OC(CNC(=O)C2CCCCN2C)C3)c1 (configuration not stated)	.	.	.	-20.8%	.	-7.3%
C/C(=N/OCC(=O)Nc1ccccc1)c1cccs1	27.0*	-16.0%	25.5%[46.1 µM]	.	59.7*	-12.5%
CC(C)CN(C(=O)CSc1nc(N)cc(N)n1)C1CCS(=O)(=O)C1 (configuration not stated)	.	20.8%	1.8%	-13.2%	.	-13.0%
Cc1cc(C)cc(C(=O)NCC(=O)OCC(=O)Nc2ccc(C)cc2Br)c1	8.8	1.0%	1.2%[46.1 µM]	i	11.1	-9.9%
Cc1ccc(C)c(NC(=O)Cn2ncc3c(C)n(Cc4ccc(F)cc4)c(C)c3c2=O)c1	.	-0.2%[46.1 µM]	-1.1%[46.1 µM]	-0.6%	.	-4.6%
O=C1CN(S(=O)(=O)c2ccc3c(c2)OCCO3)CCN1S(=O)(=O)c1c(F)cccc1F	-8.0	.	.	.	-8.0	.
O=c1nc2c(O)cccn2c2c1c(=O)[nH]c1ccccc12	1.5	2.4%	-10.4%	?	-8.4	-16.5%
Cc1ccc(N(CC(=O)Nc2ccc(-c3nc4ccc(C)cc4s3)cc2)S(C)(=O)=O)cc1	57.8*	-10.4%	?	.	116.6*	?
OC1CCCN(Cc2nc(Cc3ccccc3Cl)no2)C1 (configuration not stated)	17.2*	.	.	.	27.8	.
C=CCOC(=O)C1=C[C@H](C2CCCCC2)C[C@H](OCc2ccc(CO)cc2)O1	.	.	.	-15.1%	.	-6.3%
SMILES	CHX counter	Lassa entry inh	MARV entry inh	Vaccinia mCherry	Shiga toxin inh	Vaccinia Venus
CN(C)S(=O)(=O)N1CCC(Oc2ccc(C(=O)N3CCCCCC3)cc2)CC1	.	.	.	-11.1%	.	-23.6%
O=C1CC(Sc2nnc(-c3ccccc3)o2)C(=O)N1c1ccccc1 (configuration not stated)	22.3*	11.4%	?	.	48.8*	.
CS(=O)(=O)c1ccc2nc(NC(=O)CCS(=O)(=O)c3ccccc3)sc2c1	-3.2	?	?	-6.9%	-8.1	-19.0%
Cc1ccc(NC(=O)CN(C)C(=O)Cc2ccc(Cl)c(Cl)c2)cc1	8.1	5.0%[46.1 µM]	0.4%[46.1 µM]	-8.0%	43.1	-19.0%
O=C(Nc1ccccc1)C1=C[C@H](C2CC2)C[C@H](OCCCCO)O1	28.0*	.	.	7.4%	104.3*	-2.5%
O=C(OCC(=O)c1cccs1)c1ccccc1	30.7*	?	4.0%	.	50.8	.
CCC(C)NC(=O)c1ccc2c(Cl)c3c(nc2c1)CCC3 (configuration not stated)	27.8*	.	.	.	53.1*	.
CCOC(=O)c1sc(NC(=O)c2ccco2)nc1C	16.5	-12.8%	17.6%	i	12.0	-7.7%
COc1ccc(C)cc1S(=O)(=O)Nc1cccc(-c2ccc(N3CCC(C)CC3)nn2)c1	.	28.8%[46.1 µM]	.	-24.2%	.	-12.1%
COc1cccc(C(=O)/C=C/Nc2ccc(S(=O)(=O)Nc3cnc4ccccc4n3)cc2)c1	68.8*	-4.2%	?	i	98.4*	-1.0%
C=CCn1c(SCC(=O)N2CCOCC2)nc2scc(-c3ccco3)c2c1=O	-1.6	10.3µM*	-13.4%	.	-3.3	.
O=C(CC(=O)c1c(F)cccc1Cl)c1ccccc1O	55.5*	?	?	-5.7%	51.5*	-11.0%
CC(C)(C)n1cnc2cc(NS(=O)(=O)c3ccccc3)ccc21	18.2*	-12.6%	-9.4%	.	23.9	?
O=C(C(=O)N1CCCC1CO)N1CCCC1CO (configuration not stated)	-4.3	2.5%	?	i	-8.7	-4.8%
CC1CCN(C(=O)c2[nH]cnc2C(=O)NC2CCN(C(=O)OC(C)(C)C)CC2)CC1	.	.	.	-23.8%	.	-19.3%
CCOC(=O)c1c(CNCCN(CC)CC)n(C)c2cc(Br)c(OC)cc12	-2.6	?	11.2µM*!	.	-13.2	-6.6%
CC(C)(C)c1ccc(C(=O)Oc2ccc3c(c2)OCC3=O)cc1	53.9*	-29.2%	-1.5%	-9.5%	85.6*	-4.8%
COCC(=O)/C=C1\Sc2ccccc2N1C	6.8	-1.6%	22.9%	-24.9%	18.2	-2.0%
O=C(C[n+]1csc2ccccc21)c1ccc(I)cc1	.	.	.	-11.8%	.	-10.4%
C/C(CCc1ccc2c(c1)OCO2)=N\NC(=O)c1ccc(C)cc1C	39.1*	?	-18.1%[46.1 µM]	-9.3%	76.8*	-16.2%
Cc1ccc(-c2ccc(CCC(=O)O)n2-c2cccc(C(=O)O)c2)cc1	70.7*	.	.	.	151.5*	.
C/C=C\c1ccccc1OCc1ccc(C(=O)O)o1	.	.	11.4%[46.1 µM]	.	.	.
Nc1ccccc1C(=O)OCC(=O)Nc1ccc(Br)cc1F	21.4*	-9.5%	1.6%	.	93.4	.
O=C(NNC(=O)c1ccc(NC(=O)c2ccccc2)cc1)c1ccc(F)cc1	-0.8	.	.	.	9.5	.
COc1ccc(Cn2c(CCC(=O)Nc3ccc(Br)c(C)c3)nc3cccnc32)cc1	.	-12.4%[46.1 µM]	1.2%[46.1 µM]	0.6%	.	-19.4%
Cc1cccc(-n2cnc(C(=O)NNC(=S)Nc3ccc(Cl)cc3)c2)n1	5.9	?	11.2µM*	?	-3.6	-2.5%
COc1ccc(NC(=O)CO/N=C(\C)c2cccs2)cc1	12.6	3.6%[46.1 µM]	-2.0%[46.1 µM]	-13.4%	-6.2	-13.1%
